According to PubChem BioAssay (NCI):
This is part of a sample that, as a whole, favours compounds with a hit. Of some 83,000 tested, about 20% had one in any assay.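 The endpoint reported here, percent growth, reads 100 for growth as untreated, 0 for no net growth and -100 for all cells dead.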 Unmarked numbers belong to inactive results. Activity calls are given as the source filed them. How the source made its calls: active means growth percent below 10; inactive means the rest.

How the values were obtained:
Assay in all cases: NCI-60 one-dose screen, 48 h (100 = growth as untreated, 0 = no growth, -100 = all killed)
Conditions in all cases: 10 µM unless noted
HCT-15 colon = test system: HCT-15 colon
HT29 colon = test system: HT29 colon
SNB-75 CNS = test system: SNB-75 CNS
SNB-19 CNS = test system: SNB-19 CNS
U251 CNS = test system: U251 CNS
PC-3 prostate = test system: PC-3 prostate
SK-MEL-5 melanoma = test system: SK-MEL-5 melanoma
UACC-62 melanoma = test system: UACC-62 melanoma
LOX IMVI melanoma = test system: LOX IMVI melanoma
SK-MEL-28 melanoma = test system: SK-MEL-28 melanoma

Row | Structure (SMILES) | growth (HCT-15 colon) | growth (HT29 colon) | growth (SNB-75 CNS) | growth (SNB-19 CNS) | growth (U251 CNS) | growth (PC-3 prostate) | growth (SK-MEL-5 melanoma) | growth (UACC-62 melanoma) | growth (LOX IMVI melanoma) | growth (SK-MEL-28 melanoma)
1 | CC1=C([Se]CC(OC(=O)[C@@H](CSSC(C)(C)C)NC(=O)C(C)(C)C)C(=O)NCCCCCC(=O)OCc2ccccc2)C(=O)c2ccccc2C1=O (stereo not given in full) | 20.4% | -29.5% (active) | -92.5% (active) | -73.5% (active) | -37.5% (active) | -20.8% (active) | -48.8% (active) | -30.6% (active) | 4.76% (active) | -27.3% (active)
2 | O=CN1N=C(c2ccc(Cl)cc2)CC1c1cccc(Nc2ccnc3cc(Cl)ccc23)c1 (stereo not given) | 16.9% | 3.98% (active) | 1.24% (active) | 43.3% | 13% | 12.8% | -63.2% (active) | 30.3% | 11.3% | 39.3%
3 | COc1cc(/C=C/C(=O)CC(=O)/C=C/c2ccc(OC(=O)CCNC34CC5CC(CC(C5)C3)C4)c(OC)c2)ccc1OC(=O)CCNC12CC3CC(CC(C3)C1)C2 | 46.9% | -70.6% (active) | 7.02% (active) | 29.6% | 22.2% | 21% | 25.3% | 43.2% | 0.619% (active) | 33.6%
4 | C[C@@H]1[C@H]2[C@H](C=C3[C@@H]4CC[C@H]5Cc6nc7c(nc6C[C@]5(C)[C@H]4C[C@@H](O)[C@@]32C)C[C@@H]2CC[C@H]3C4=C[C@@H]5O[C@@]6(CC[C@](C)(CO)O6)[C@@H](C)[C@@]5(O)[C@@]4(C)[C@H](O)C[C@@H]3[C@@]2(C)C7)O[C@]12CCC(C)(C)O2 | 11.2% | -14.6% (active) | -9.04% (active) | 25.1% | 7.53% (active) | -32% (active) | 0.934% (active) | -0.259% (active) | 3.2% (active) | 40.8%
5 | CN(C)c1ccc(-n2nc3ccccc3n2)cc1 | 108% | 111% | 108% | 98.6% | 95.5% | 101% | 75.2% | 81.1% | 93.8% | 126%
6 | O=c1c2ccccc2c2nccn2c2cc(Cl)ccc12 | 129% | 83.8% | 73.3% | 119% | 105% | 72.5% | 72.6% | 129% | 95.4% | 96.8%
7 | Cc1onc(-c2ccccc2Cl)c1C(=O)N[C@@H]1C(=O)N2[C@@H]1SC(C)(C)[C@@H]2C(=O)O | 106% | 105% | 103% | 105% | 98.4% | 98.3% | 101% | 99.5% | 99.9% | 117%
8 | O=C(NCCNC(=O)Oc1cccc2ccccc12)Oc1cccc2ccccc12 | 99.6% | 108% | 89.5% | 94.5% | 116% | 78.5% | 85.9% | 91.1% | 81.9% | 128%
9 | Oc1c(Cl)cc(Cl)c(Cl)c1Cc1c(O)c(Cl)cc(Cl)c1Cl | 11.5% | 13.1% | 46.9% | 23% | 15% | -6.08% (active) | -72.7% (active) | 2.95% (active) | 26.2% | 22.4%
10 | COc1ccc2c3c(ccc2c1)C(=O)/C(=C\O)CC3 | 87.3% | 103% | 91.9% | 103% | 82.6% | 88.2% | 103% | 107% | 87.1% | 128%
11 | O=C1C=CC(=O)N1c1ccccn1 | 97.7% | 115% | 89.3% | 96.6% | 110% | 99.4% | 111% | 95% | 93.6% | 115%
12 | Cc1n(Cc2ccc3ccccc3c2)cc[n+]1Cc1ccc2ccccc2c1 | 85.3% | 1.25% (active) | 1.07% (active) | 2.02% (active) | 8.17% (active) | 14.1% | -92% (active) | -40.3% (active) | -75% (active) | -11.6% (active)
13 | O=C(O)c1ccc(CNS(=O)(=O)c2ccc3ccccc3c2)cc1 | 104% | 102% | 90.8% | 104% | 106% | 104% | 105% | 102% | 100% | 106%
14 | Cc1cc2ccccn2c1C(=O)c1ccc(C(=O)c2ccccc2)cc1 | 85.5% | 82% | 93.5% | 86.1% | 86.2% | 85.2% | 98.4% | 75.1% | 92.1% | 89.7%
15 | O=C(c1ccc(N2CCOCC2)cc1[N+](=O)[O-])N1CCOCC1 | 96.2% | 90.5% | 31.8% | 96.9% | 105% | 93.6% | 136% | 97% | 98.3% | 96.9%
16 | Oc1c(Cl)cc(Oc2cc(Cl)c(O)c(CN3CCOCC3)c2)cc1CN1CCOCC1 | 82.1% | 105% | 88.1% | 86.2% | 96.9% | 81% | 87.5% | 66.8% | 83.3% | 126%
17 | CCN(CC)CCOCC[C@H]1CC[C@H]2[C@@H]3[C@H](C)Cc4cc(OS(N)(=O)=O)ccc4[C@H]3CC[C@]12C | -37% (active) | -63.8% (active) | -42.7% (active) | -94.4% (active) | -71% (active) | -88.8% (active) | -90.4% (active) | -79.7% (active) | -65% (active) | -91.1% (active)
18 | COc1ccc([N+](=O)[O-])c(S(=O)(=O)c2ccc(Cl)cc2)n1 | 27.2% | 73.7% | 78% | 92% | 95.6% | 92.3% | 91.6% | 89.1% | 10.7% | 82%
19 | CCOc1cc(/C=C/C(=O)CC(=O)/C=C/c2ccc(OC(=O)CNCCN(CC)CC)c(OCC)c2)ccc1OC(=O)CNCCN(CC)CC | -59.1% (active) | -88% (active) | -15.1% (active) | 11.4% | -60.1% (active) | -18.5% (active) | -90.1% (active) | -70.9% (active) | -82.3% (active) | -57.1% (active)
20 | Clc1ccc2c(c1)C(Br)c1cc(Cl)cc(Cl)c1-2 (stereo not given) | 78.1% | 111% | 73.5% | 90.9% | 79.5% | 82.6% | 51.2% | 66.1% | 4.27% (active) | 112%
21 | COc1ccc(C2=NN(C(N)=S)C(c3ccc4c(c3)OCO4)C2)cc1 (stereo not given) | 23.2% | 7.46% (active) | 26.5% | 46.9% | 21.6% | 33.3% | 41.5% | 43.6% | -18.2% (active) | 75.4%
22 | C(=C1c2ccccc2-c2ccccc21)c1ccncc1 | 26.9% | 8.42% (active) | -5.86% (active) | 45.1% | 27.8% | 58.6% | 46.6% | 30.8% | 39.5% | 68.8%
23 | COc1ccc(N2CCN(CC(=O)N3CCN(c4nnc(-c5ccccc5)c(-c5ccccc5)n4)CC3)CC2)cc1 | 35.9% | 26.1% | 70.2% | 62.8% | 46.7% | 22% | 13.9% | 56.7% | 44.6% | 71.3%
24 | O=CNc1ccc2c(c1)Cc1cc([N+](=O)[O-])ccc1-2 | 27% | 37.5% | 15.6% | 36.2% | 16.4% | 32.3% | 18.8% | 29.6% | 40.8% | 57%
25 | CC(NC(N)=S)c1ccccc1 (stereo not given) | 104% | 110% | 95.1% | 102% | 105% | 108% | 99.6% | 101% | 85% | 110%
26 | Nc1ccccc1C#Cc1ccccc1C#Cc1ccc(OCCCCCCOc2ccc(C#Cc3ccccc3C#Cc3ccccc3N)cc2)cc1 | 106% | 108% | 105% | 112% | 100% | 97% | 82.4% | 96.6% | 103% | 109%
